From PubChem BioAssay
Compounds with a hit are over-represented: about 3.7% of the library has one in this group of screens.
PfHsp90 yeast 2: growth inhibition of yeast expressing Plasmodium Hsp90 | S. cerevisiae expressing PfHsp90, BacTiter-Glo ATP, 48 h; yeast lacking PDR1 and PDR3 efflux regulators | inhibition, % at 9.4 µM | 310,000 tested, 0.32% active | AID 504621;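 active = every replicate shows inhibition above about 80%, whatever the replicate mean, limit read from the data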;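 also: 0% = DMSO neutral controls and 100% = 20 µM radicicol positive controls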
Rce1 inh: inhibitors of yeast Ras-converting enzyme | AID 2563 | calls only | 290,000 tested, 0.27% active | yeast membranes, quenched prenylated peptide cleavage fluorescence;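 active = fall in fluorescence gain of 50% or more versus controls, with final raw signal at or below 3038400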;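 also: plate controls were neutral control wells for no effect and wells lacking membranes for full effect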
Target sequence (Q03530 whole entry, looked up): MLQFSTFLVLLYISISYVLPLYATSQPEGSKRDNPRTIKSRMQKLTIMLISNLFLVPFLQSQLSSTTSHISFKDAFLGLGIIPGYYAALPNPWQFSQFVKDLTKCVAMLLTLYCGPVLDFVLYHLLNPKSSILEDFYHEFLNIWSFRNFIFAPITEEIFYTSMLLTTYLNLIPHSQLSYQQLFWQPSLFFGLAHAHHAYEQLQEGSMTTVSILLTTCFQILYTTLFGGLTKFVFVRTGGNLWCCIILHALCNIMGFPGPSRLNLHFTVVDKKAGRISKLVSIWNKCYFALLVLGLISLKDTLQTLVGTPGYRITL
TIM10 inh: TIM10 yeast growth inhibition | S. cerevisiae TIM10 strain growth, BacTiter-Glo luminescence, 24 h | inhibition, % at 10 µM | 330,000 tested, 1.4% active | AID 463195;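 active = inhibition of 40% or more at the single tested concentration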;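 also: wild-type TIM10 isogenic control strain grown at permissive 25 °C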
tim10-1 inh: tim10-1 yeast growth inhibition | S. cerevisiae tim10-1 ts strain growth, BacTiter-Glo, 24 h | 330,000 tested, 2.2% active | inhibition, % at 20 µM;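 active = inhibition of at least 40%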;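 also: mutant grown at 25 °C; 0% = DMSO wells with yeast and 100% = wells holding no yeast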
tim23-1 inh: growth inhibitors of tim23-1 mutant yeast | S. cerevisiae tim23-1 growth, BacTiter-Glo luminescence, 24 h | inhibition, % at 20 µM | 330,000 tested, 1.3% active;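 active = growth inhibition of the mutant yeast at or above 50%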;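 also: temperature-sensitive mutant grown at 25 °C; plate controls were DMSO-treated mutant yeast for no effect and medium wells lacking yeast for full effect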
tim10-1 confirm: tim10-1 yeast growth inhibition, confirmed; shares compounds with tim10-1 inh; S. cerevisiae tim10-1 ts strain growth, BacTiter-Glo, 24 h; inhibition, % at 20 µM; 7,400 tested, 56% active; AID 463213;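 active = inhibition of yeast growth at or above a set limit in either of two repeat tests at 20 µM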;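 also: tim10-1 mutant grown at permissive 25 °C to find synthetic lethal compounds; 0% = DMSO yeast wells and 100% = medium wells without yeast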
* marks the source's active call; other numbers are inactive results; i = inactive; nt = no result given.

SMILES | PfHsp90 yeast 2 | Rce1 inh | TIM10 inh | tim10-1 inh | tim23-1 inh | tim10-1 confirm
Cc1nc2sc(C(=O)OC(C)C)c(N)c2c(C)c1C | -5.4 | i | 17.1 | 20.4 | 10.6 | nt
CCOc1cc(C2C(C#N)=C(N)OC(C)=C2C(C)=O)c(Br)c(Br)c1OC(C)C (configuration not stated) | nt | i | 4.8 | 45.5* | 45.0 | 26.6
Cc1cc(OCC(=O)Nc2sc3c(c2C#N)CC(C)(C)NC3(C)C)c(C(C)C)cc1Cl | -10.7 | i | 18.4 | 46.7* | 25.4 | 24.1
S=C(Nc1ccc2[nH]ccc2c1)NC1CCCCC1 | 17.7 | nt | 34.9 | 41.8* | 24.1 | 7.5
CC(=O)N(c1cccc(C(F)(F)F)c1)c1nc(/C=C/C(=O)O)cs1 | -7.0 | i | -15.8 | 5.6 | 11.6 | nt
O=C(CNC(=O)c1ccccc1Br)N/N=C/c1cc(Br)ccc1O | 19.2 | i | -1.6 | 15.1 | -4.4 | nt
CC(=O)Oc1ccc(/C=C2/Oc3ccccc3C2=O)cc1 | -12.9 | i | 25.9 | 44.4* | 39.6 | 8.5
O=C(CSc1nc2nn(-c3ccccc3)c(=O)c-2c2n1CCCCC2)Nc1cccc(F)c1 | -6.5 | nt | 10.2 | 11.8 | 15.9 | nt
COc1ccc(/C=C2/CSC/C(=C/c3ccc(OC)c(OC)c3)C2=O)cc1OC | 19.5 | nt | nt | nt | nt | nt
Cc1cc(C)n(C(=O)c2ccc([N+](=O)[O-])cc2Cl)n1 | -20.5 | i | 2.3 | 7.2 | 21.1 | nt
CCOc1ccc(NC(=O)c2c3c(nc4ccccc24)CCC3)cc1 | 8.0 | nt | -6.4 | -11.0 | -4.6 | nt
Cc1cccc2c(=O)c(-c3ccc4c(c3)OCO4)c(NC(=O)c3ccco3)oc12 | -2.0 | i | 27.5 | 42.2* | 46.7 | 7.7
Cc1nn(-c2ccc(F)cc2)c(Cl)c1/C=C1\C(=O)Nc2ccccc21 | -12.2 | i | 35.2 | 54.1* | 20.1 | 40.6*
Cc1nn2c(NCCOCCO)c3c(nc2c1-c1ccccc1)CCCC3 | 14.0 | i | 24.8 | 22.8 | 18.7 | nt
Cc1ccc(C)c(CSc2nnc(-c3ccccn3)n2N)c1 | 13.9 | i | 22.3 | 43.8* | 29.9 | 29.9
CC1Cc2ccccc2N1C(=O)CN1CCN(S(=O)(=O)c2cccs2)CC1 (configuration not stated) | 0.8 | nt | 11.3 | 47.9* | 35.7 | 21.1
COc1cc(NS(=O)(=O)c2ccc(NC(=S)NC(=O)c3ccc(F)c(F)c3)cc2)nc(OC)n1 | -8.7 | i | -0.7 | 1.4 | 1.2 | nt
O=C(CCN1CCN(c2ccccc2)CC1)NNC(=S)Nc1ccccc1Cl | -8.8 | i | 14.0 | 20.2 | -7.3 | nt
CCCc1cc(C(=O)NNC(=S)Nc2cccc(C)c2)cs1 | -27.1 | i | 23.6 | 46.7* | 40.7 | 14.6
CCSc1c([N+](=O)[O-])c(=O)n(-c2ccccc2)c2ccccc12 | -20.5 | i | 39.6 | 46.7* | 44.6 | 45.5*
CCCCCC(=O)N1CCCC(c2nc(-c3ccc(OC)cc3)no2)C1 (configuration not stated) | 53.0 | i | 33.6 | 35.3 | 28.3 | nt
COc1ccc(Nc2ncnc3c2cnn3Cc2ccccc2)cc1 | 13.1 | i | 28.9 | 46.3* | 38.3 | 34.0*
Cc1c(NC(=O)/C(C#N)=C/c2ccc(-c3cccc(Cl)c3)o2)c(=O)n(-c2ccccc2)n1C | 1.5 | i | 21.5 | 33.7 | 39.7 | nt
CC(C)(C)C(=O)NC(=S)Nc1ccc(Cc2ccncc2)cc1 | -0.1 | i | 31.8 | 44.3* | 37.8 | 30.0
O=C(Nc1cccc(S(=O)(=O)Nc2ccc(Cl)cc2)c1)c1cc2c(s1)CCCC2 | -1.7 | i | 23.1 | 40.3* | 24.6 | 15.7
SMILES | PfHsp90 yeast 2 | Rce1 inh | TIM10 inh | tim10-1 inh | tim23-1 inh | tim10-1 confirm
O=C(c1cc2ccccc2o1)N1CCN(c2ccccn2)CC1 | -7.5 | i | 15.7 | 20.2 | 16.8 | nt
COC(=O)CSc1nc2c(c(-c3ccc(O)cc3)c1C#N)CCCC2 | -5.7 | i | 0.5 | 37.2 | 28.7 | nt
Cc1ccc(-c2cc(-c3ccc(C)cc3O)[nH]n2)cc1 | -12.4 | i | 33.4 | 8.6 | 40.8 | nt
CC(=O)c1cccc(NC(=O)c2cc(Cl)sc2Cl)c1 | -32.5 | i | 23.1 | 42.5* | 25.4 | 19.8
Cc1ccc(NC2=C(NCCO)C(=O)c3ccccc3C2=O)cc1 | -12.3 | i | 18.6 | 43.5* | 26.8 | 11.7
COC(=O)c1cc(Cn2nc(C(=O)O)c3ccccc3c2=O)oc1C | -12.4 | i | 5.3 | -2.7 | 5.3 | nt
CCCN(Cc1ccccc1)C(=S)Nc1cccc(C(F)(F)F)c1 | -0.3 | i | 24.6 | 47.1* | 5.3 | 30.9*
COC(=O)CCn1c(C)cc(C(=O)COc2ccccc2C(N)=O)c1C | -9.0 | i | 7.6 | 9.4 | -15.1 | nt
Brc1csc2ncccc12 | 3.9 | nt | 10.1 | -2.5 | -6.6 | nt
COc1ccc(S(=O)(=O)Cc2ccc(C(=O)NC3CCC(C)CC3)o2)cc1 (configuration not stated) | -4.0 | i | 12.2 | 40.5* | 22.8 | 6.1
O=C(NCc1cccnc1)c1ccc(-c2cc(Cl)ccc2Cl)o1 | -13.6 | i | 15.0 | 40.2* | 32.6 | 29.9
O=C1CC(SCc2nc3ccccc3[nH]2)C(=O)N1c1cccc(Cl)c1 (configuration not stated) | -42.1 | i | 26.5 | 40.4* | 22.1 | 35.2*
Cc1oc2c(Cl)c(Cl)c(O)c(CN(C)C)c2c1C(=O)c1ccc(Cl)cc1 | -5.2 | i | 37.7 | 48.7* | 45.2 | 52.8*
COc1cccc2c3cccc(OC)c3c3[nH]cnc3c12 | -0.4 | nt | nt | nt | nt | nt
CCOc1ccccc1NC(=O)C1CCN(C(=O)c2cccs2)CC1 | 17.7 | i | -5.6 | -5.6 | 5.7 | nt
O=C1C2C3C=CC(C3)C2C(=O)N1CCN1CCN(S(=O)(=O)/C=C/c2ccccc2)CC1 (configuration not stated) | 8.6 | i | 16.2 | 41.9* | 19.8 | 23.2
CCOC(=O)c1cc2c(ccc3nc(C)c(C)c32)[nH]c1C | -8.9 | i | 24.4 | 49.8* | 18.4 | 13.2
CC(c1ccco1)N(C(=O)c1ccccc1NS(=O)(=O)c1cccc([N+](=O)[O-])c1)c1ccccn1 (configuration not stated) | 0.5 | i | 39.8 | 41.7* | 32.1 | 33.8*
COc1ccc(-c2oc3ncnc(NCCN4CCOCC4)c3c2-c2ccc(OC)cc2)cc1 | 5.4 | i | 37.6 | 47.9* | 39.0 | 28.8*
COc1ccc(CCNc2cc(C)nc3c(-c4ccccc4)c(C)nn23)cc1OC | 18.7 | i | 18.0 | 42.9* | 24.9 | 19.9
COc1ccc(S(=O)(=O)N2CCCCCC2)cc1C(=O)N(C)Cc1ccc(OC)c(OC)c1OC | nt | i | -2.4 | -4.2 | -5.7 | nt
COc1ccc(Nc2ncc(C#N)c(N)n2)c(OC)c1 | -0.9 | i | 5.1 | -15.5 | 2.7 | nt
COc1ccc2nc(SCC(=O)C(C)(C)C)[nH]c2c1 | 17.3 | i | 4.8 | -1.6 | 5.6 | nt
CC(=O)Nc1ccc(C(=O)N2CCCc3ccccc32)cc1 | -11.1 | i | -3.4 | 8.1 | 4.9 | nt
c1ccc(Nc2nc(-c3ccccn3)cs2)cc1 | -8.5 | i | 33.6 | 45.7* | 33.4 | 23.0
Nc1nc2ccc(S(=O)(=O)N3CCCCC3)cc2s1 | -21.6 | i | 2.4 | 40.2* | 14.6 | 19.5
CCOC(=O)N1CCN(Cc2cc(Cl)c3cccnc3c2O)CC1 | nt | i | -7.9 | 46.8* | 44.0 | 12.3
